Test results taken from PubChem BioAssay (Tox21).
Inconclusive results are not listed. Calls of active or inactive are those of the source. Calls follow the shape of the dose curve; as a rule, active = well fitted curve in the direction sought with a large enough effect in the repeat runs; inconclusive = weak or mixed curves; inactive = no such curve, though single readings can be large; an effect the other way counts as inactive or inconclusive.

How the values were obtained:
[1] = biological target: Cytochrome P450 2D6 (Homo sapiens) (UniProt P10635); test: Cytochrome P450 Family 2 Subfamily D Member 6 (CYP2D6) small molecule antagonists: luciferase reporter qHTS assay (AID 1671196); also: nearly all actives have a fitted effect of over 50% in size; also: potency is read from the fitted curve at half-maximal effect; as to activity change, negative = inhibition: series mostly up to about 120 µM
Method in brief: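 Inhibition of CYP2D6 was gauged by loss of luminescence, since light produced tracks the luciferin generated from a proluciferin substrate. A 10 min room-temperature preincubation preceded 1 h NADPH-supported turnover.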

[2] = biological target: Cytochrome P450 2C19 (Homo sapiens) (UniProt P33261); test: Cytochrome P450 Family 2 Subfamily C Member 19 (CYP2C19) small molecule antagonists: luciferase reporter qHTS assay (AID 1671197); also: nearly all actives have a fitted effect of over 65% in size; also: potency is read from the fitted curve at half-maximal effect; as to activity change, negative = inhibition: series mostly up to about 120 µM
Method in brief: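 Compounds were tested on CYP2C19 activity via proluciferin conversion to luciferin. The 37C, 1 h reaction followed NADPH addition; detection reagent stopped it.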

[3] = biological target: Cytochrome P450 2C9 (Homo sapiens) (UniProt P11712); test: Cytochrome P450 Family 2 Subfamily C Member 9 (CYP2C9) small molecule antagonists: luciferase reporter qHTS assay (AID 1671198); also: nearly all actives have a fitted effect of over 50% in size; also: potency is read from the fitted curve at half-maximal effect; as to activity change, negative = inhibition: series mostly up to about 120 µM
Method in brief: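 CYP2C9 activity was measured with a P450-Glo proluciferin substrate. Enzyme–substrate mix was held with compound for 10 min at room temperature, then NADPH regeneration solution was added for 1 h at 37C. Luciferin product was read as luminescence.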

[4] = biological target: Cytochrome P450 1A2 (Homo sapiens) (UniProt P05177); test: Cytochrome P450 Family 1 Subfamily A Member 2 (CYP1A2) small molecule antagonists: luciferase reporter qHTS assay (AID 1671199); also: nearly all actives have a fitted effect of over 50% in size; also: potency is read from the fitted curve at half-maximal effect; as to activity change, negative = inhibition: series mostly up to about 120 µM
Method in brief: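 Signal from luciferin formed by CYP1A2 from a proluciferin substrate is read as luminescence, expressed in relative luminescence units. Compounds sit with enzyme 10 min, NADPH-driven reaction runs 1 h, all at room temperature.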

[5] = biological target: Voltage-gated inwardly rectifying potassium channel KCNH2 (Homo sapiens) (UniProt Q12809); test: Human Ether-a-go-go-Related Gene (hERG) channel small molecule antagonists: fluorescence cell-based qHTS assay (AID 1671200); also: series mostly up to about 77 µM; nearly all actives have a fitted effect of over 50% in size
Method in brief: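 Thallium flux as potassium surrogate: FluxOR II dye loaded 1 h at room temperature into hERG-expressing U2OS cells, then stimulus buffer added after 10 min. Kinetic 480 nm excitation/540 nm emission read, 2 min.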

[6] = biological target: Cytochrome P450 3A4 (Homo sapiens) (UniProt P08684); test: Cytochrome P450 Family 3 Subfamily A Member 4 (CYP3A4) small molecule antagonists: luciferase reporter qHTS assay (AID 1671201)
Method in brief: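 Recombinant human CYP3A4 converts a proluciferin substrate to luciferin over 1 h at room temperature after NADPH regeneration solution is added (compound preincubated 10 min); detection reagent stops reaction, luminescence read 20 min later as relative units.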
% is scaled to controls: 0 for no effect and ±100 for the full control effect.

Cytochrome P450 1A2 (Homo sapiens), sequence (P05177 whole entry, looked up): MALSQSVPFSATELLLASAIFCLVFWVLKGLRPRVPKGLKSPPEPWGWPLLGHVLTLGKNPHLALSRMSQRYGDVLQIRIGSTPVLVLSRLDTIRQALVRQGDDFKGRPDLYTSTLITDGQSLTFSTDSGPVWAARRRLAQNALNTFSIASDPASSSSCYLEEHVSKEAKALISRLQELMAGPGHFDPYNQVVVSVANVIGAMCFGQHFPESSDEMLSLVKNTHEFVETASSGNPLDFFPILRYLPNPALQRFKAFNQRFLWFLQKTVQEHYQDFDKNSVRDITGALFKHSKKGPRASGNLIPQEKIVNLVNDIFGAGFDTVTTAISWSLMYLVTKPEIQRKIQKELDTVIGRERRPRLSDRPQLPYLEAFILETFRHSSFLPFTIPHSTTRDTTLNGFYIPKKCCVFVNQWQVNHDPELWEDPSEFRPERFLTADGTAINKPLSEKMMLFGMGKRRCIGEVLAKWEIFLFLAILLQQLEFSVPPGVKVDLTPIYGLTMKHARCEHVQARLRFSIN
Cytochrome P450 2C9 (Homo sapiens), sequence (P11712 whole entry, looked up): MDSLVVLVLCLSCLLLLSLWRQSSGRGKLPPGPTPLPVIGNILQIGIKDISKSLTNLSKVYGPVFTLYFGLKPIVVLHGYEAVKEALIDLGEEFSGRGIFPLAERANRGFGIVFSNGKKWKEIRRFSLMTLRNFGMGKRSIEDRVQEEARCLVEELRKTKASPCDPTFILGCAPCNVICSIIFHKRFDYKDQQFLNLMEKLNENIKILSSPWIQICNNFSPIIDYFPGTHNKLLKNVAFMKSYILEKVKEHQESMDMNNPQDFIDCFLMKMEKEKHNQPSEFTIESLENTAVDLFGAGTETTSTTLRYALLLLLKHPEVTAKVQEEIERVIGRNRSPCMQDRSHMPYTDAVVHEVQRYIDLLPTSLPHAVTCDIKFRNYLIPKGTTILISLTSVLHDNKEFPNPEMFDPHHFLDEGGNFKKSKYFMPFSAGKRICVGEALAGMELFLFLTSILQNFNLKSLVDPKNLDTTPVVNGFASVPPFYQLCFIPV
Cytochrome P450 2D6 (Homo sapiens), sequence (P10635 whole entry, looked up): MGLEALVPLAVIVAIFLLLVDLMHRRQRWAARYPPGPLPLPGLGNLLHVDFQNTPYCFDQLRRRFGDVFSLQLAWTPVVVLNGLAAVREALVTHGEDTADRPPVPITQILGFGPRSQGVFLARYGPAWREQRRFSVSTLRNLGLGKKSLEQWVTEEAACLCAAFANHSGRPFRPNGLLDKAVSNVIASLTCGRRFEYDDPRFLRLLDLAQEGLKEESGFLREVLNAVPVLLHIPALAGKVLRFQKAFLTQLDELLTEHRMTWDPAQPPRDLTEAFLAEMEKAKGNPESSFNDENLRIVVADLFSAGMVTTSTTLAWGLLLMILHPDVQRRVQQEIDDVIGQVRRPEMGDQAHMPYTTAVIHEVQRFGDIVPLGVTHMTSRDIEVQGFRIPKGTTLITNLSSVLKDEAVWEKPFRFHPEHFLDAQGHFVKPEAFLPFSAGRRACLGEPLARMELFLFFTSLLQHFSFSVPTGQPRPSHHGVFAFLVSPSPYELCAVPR
Cytochrome P450 3A4 (Homo sapiens), sequence (P08684 whole entry, looked up): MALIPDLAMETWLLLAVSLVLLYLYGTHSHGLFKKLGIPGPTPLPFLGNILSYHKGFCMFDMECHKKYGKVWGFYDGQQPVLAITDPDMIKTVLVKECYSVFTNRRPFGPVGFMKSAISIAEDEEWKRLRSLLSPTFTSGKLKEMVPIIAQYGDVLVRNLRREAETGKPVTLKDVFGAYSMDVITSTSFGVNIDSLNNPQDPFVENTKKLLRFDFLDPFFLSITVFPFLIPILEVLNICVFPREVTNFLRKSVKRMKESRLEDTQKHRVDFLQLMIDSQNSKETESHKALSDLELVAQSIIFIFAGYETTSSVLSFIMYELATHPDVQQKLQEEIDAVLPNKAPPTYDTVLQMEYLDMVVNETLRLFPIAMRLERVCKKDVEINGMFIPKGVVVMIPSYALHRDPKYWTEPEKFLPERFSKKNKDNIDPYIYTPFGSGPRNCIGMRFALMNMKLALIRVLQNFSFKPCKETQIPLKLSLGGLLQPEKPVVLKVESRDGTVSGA
Cytochrome P450 2C19 (Homo sapiens), sequence (P33261 whole entry, looked up): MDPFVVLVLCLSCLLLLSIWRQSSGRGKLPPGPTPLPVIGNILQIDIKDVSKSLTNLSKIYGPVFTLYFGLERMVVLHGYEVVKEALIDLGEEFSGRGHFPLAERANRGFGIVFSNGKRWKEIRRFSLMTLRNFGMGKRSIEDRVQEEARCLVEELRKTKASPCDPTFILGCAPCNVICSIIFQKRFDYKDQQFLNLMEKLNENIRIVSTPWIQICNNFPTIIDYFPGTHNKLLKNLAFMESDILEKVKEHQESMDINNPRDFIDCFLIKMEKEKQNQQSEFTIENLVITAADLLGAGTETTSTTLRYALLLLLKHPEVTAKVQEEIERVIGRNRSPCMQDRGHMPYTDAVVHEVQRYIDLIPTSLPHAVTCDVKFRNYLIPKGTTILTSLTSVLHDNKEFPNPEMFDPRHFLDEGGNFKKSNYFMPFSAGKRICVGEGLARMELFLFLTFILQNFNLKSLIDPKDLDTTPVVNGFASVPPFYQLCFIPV
Voltage-gated inwardly rectifying potassium channel KCNH2 (Homo sapiens), sequence (Q12809 whole entry, looked up): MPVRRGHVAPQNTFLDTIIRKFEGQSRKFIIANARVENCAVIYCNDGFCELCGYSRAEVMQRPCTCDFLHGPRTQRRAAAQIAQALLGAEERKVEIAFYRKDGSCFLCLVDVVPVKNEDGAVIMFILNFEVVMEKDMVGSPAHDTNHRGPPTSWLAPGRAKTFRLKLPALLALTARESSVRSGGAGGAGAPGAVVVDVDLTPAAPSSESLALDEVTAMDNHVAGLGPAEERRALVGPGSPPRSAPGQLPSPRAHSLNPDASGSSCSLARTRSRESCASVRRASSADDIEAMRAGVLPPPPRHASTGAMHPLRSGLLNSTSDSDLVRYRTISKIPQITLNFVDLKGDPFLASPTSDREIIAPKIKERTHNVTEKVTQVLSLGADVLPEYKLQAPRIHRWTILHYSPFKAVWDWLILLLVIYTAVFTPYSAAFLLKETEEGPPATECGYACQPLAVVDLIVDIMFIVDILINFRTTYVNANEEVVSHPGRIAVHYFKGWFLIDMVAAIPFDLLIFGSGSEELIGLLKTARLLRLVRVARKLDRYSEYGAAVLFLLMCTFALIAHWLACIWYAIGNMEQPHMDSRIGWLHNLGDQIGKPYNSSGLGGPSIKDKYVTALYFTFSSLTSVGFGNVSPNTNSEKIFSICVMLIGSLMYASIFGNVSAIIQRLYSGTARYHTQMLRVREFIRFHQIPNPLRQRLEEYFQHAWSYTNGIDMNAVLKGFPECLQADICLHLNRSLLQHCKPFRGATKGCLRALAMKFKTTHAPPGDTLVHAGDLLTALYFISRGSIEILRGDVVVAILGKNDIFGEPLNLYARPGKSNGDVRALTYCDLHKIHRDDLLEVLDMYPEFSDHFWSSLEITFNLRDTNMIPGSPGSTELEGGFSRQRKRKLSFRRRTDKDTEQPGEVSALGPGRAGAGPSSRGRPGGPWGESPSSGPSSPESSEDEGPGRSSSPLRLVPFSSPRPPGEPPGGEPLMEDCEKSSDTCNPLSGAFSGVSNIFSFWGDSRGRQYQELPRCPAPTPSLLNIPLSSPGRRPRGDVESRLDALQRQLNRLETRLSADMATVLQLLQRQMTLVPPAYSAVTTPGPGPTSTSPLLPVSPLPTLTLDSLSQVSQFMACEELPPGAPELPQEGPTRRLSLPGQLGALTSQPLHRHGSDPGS

NC(=S)Nc1cccc2ccccc12
inactive: activity change, negative = inhibition [2] -10% [at 10.5 µM] | activity change, negative = inhibition [3] -2.82% [at 10.5 µM] | activity change, negative = inhibition [4] -26.4% [at 10.5 µM] | activity change, negative = inhibition [5] 1.12% [at 6.97 µM] | activity change, negative = inhibition [6] 1.29% [at 10.5 µM]
active: Potency [1] 2.01 µM

Cc1nc(-c2ccc(OCC(C)C)c(C#N)c2)sc1C(=O)O
active: Potency [3] 17.4 µM
inactive: Potency [1] | Potency [2] | Potency [4] | Potency [5] | Potency [6]

CCCCCCCCCCCCI
inactive: Potency [1]

CCO[Si](CCCN=C=O)(OCC)OCC
inactive: Potency [1] | Potency [2] | Potency [3] | Potency [4] | Potency [5]

C=CC(=O)OCCCCCC
inactive: Potency [1] | Potency [2] | Potency [3] | Potency [4] | Potency [5]

CCCCCCC(=O)OCC
active: Potency [3] 71 µM
inactive: Potency [1] | Potency [2] | Potency [4] | Potency [5] | Potency [6]

CC1=CC(=O)CCC1
inactive: Potency [1] | Potency [2] | Potency [3] | Potency [4] | Potency [5]

Nc1ncnc2c1ncn2Cc1c(F)cccc1Cl
inactive: Potency [1] | Potency [2] | Potency [3] | Potency [4] | Potency [5] | Potency [6]

C=CCOCC(O)CS(=O)(=O)O (configuration not stated)
inactive: Potency [1] | Potency [3] | Potency [4] | Potency [6]
active: Potency [2] 80.8 µM

OC[C@H]1O[C@@H]2O[C@H]3[C@H](O)[C@@H](O)[C@@H](O[C@H]4[C@H](O)[C@@H](O)[C@@H](O[C@H]5[C@H](O)[C@@H](O)[C@@H](O[C@H]6[C@H](O)[C@@H](O)[C@@H](O[C@H]7[C@H](O)[C@@H](O)[C@@H](O[C@H]8[C@H](O)[C@@H](O)[C@@H](O[C@H]9[C@H](O)[C@@H](O)[C@@H](O[C@H]1[C@H](O)[C@H]2O)O[C@@H]9CO)O[C@@H]8CO)O[C@@H]7CO)O[C@@H]6CO)O[C@@H]5CO)O[C@@H]4CO)O[C@@H]3CO
inactive: Potency [1] | Potency [2] | Potency [3] | Potency [4] | Potency [5] | Potency [6]

CCCCCC[C@@H](CCC)C(=O)O
inactive: Potency [1] | Potency [2] | Potency [4] | Potency [5] | Potency [6]
active: Potency [3] 34.7 µM

Cc1ccccc1C(=O)O
inactive: Potency [1] | Potency [2] | Potency [3] | Potency [4] | Potency [5] | Potency [6]

CCCCCCCCCCCCCCCCCC(=O)OCCCCCCCCCCCCCC(C)C
inactive: Potency [1] | Potency [2] | Potency [3] | Potency [4] | Potency [5] | Potency [6]

COc1nc(C)nc(N)n1
inactive: Potency [1] | Potency [2] | Potency [3] | Potency [4] | Potency [5] | Potency [6]

CC1CCN(CCCC(=O)c2ccc(F)cc2)CC1
active: Potency [1] 0.246 µM | Potency [2] 34.7 µM
inactive: Potency [3] | Potency [4] | Potency [6]

CCCC=O
inactive: Potency [1] | Potency [2] | Potency [3] | Potency [4] | Potency [5] | Potency [6]

COc1cc(C(=O)N2CCOCC2)cc(OC)c1OC
inactive: Potency [1] | Potency [2] | Potency [3] | Potency [4] | Potency [6]

COc1ccc(NC(C)=O)cc1
active: Potency [1] 41 µM | Potency [4] 36.5 µM
inactive: Potency [2] | Potency [3] | Potency [5] | Potency [6]

CC12CCC(CC1=O)C2(C)C (configuration not stated)
inactive: Potency [1] | Potency [2] | Potency [3] | Potency [4] | Potency [5] | Potency [6]

COc1cccc(Br)c1
inactive: Potency [1] | Potency [2] | Potency [3] | Potency [4] | Potency [5] | Potency [6]

CCCCCOC(=O)Nc1nc(=O)n([C@@H]2O[C@H](C)[C@@H](O)[C@H]2O)cc1F
inactive: Potency [1] | Potency [2] | Potency [3] | Potency [4] | Potency [5] | Potency [6]

Cc1c(C)n(CCN(C)C)c2ccc(C(=O)OCCN(C)C)cc12
inactive: Potency [1] | Potency [2] | Potency [3] | Potency [5] | Potency [6]
active: Potency [4] 17.4 µM

CC(C)[N+](C)(C)CC(O)COc1cccc2ccccc12 (configuration not stated)
active: Potency [1] 4.36 µM
inactive: Potency [2] | Potency [3] | Potency [4] | Potency [6]

NC(=O)CCCCC1CCSS1 (configuration not stated)
inactive: Potency [1] | Potency [2] | Potency [3] | Potency [4] | Potency [5] | Potency [6]

CCCCCCCCCCCCCCC
inactive: Potency [1] | Potency [2] | Potency [3] | Potency [4] | Potency [5] | Potency [6]

CC(C)CCCC(C)NCCC(C)C (configuration not stated)
active: Potency [1] 1.23 µM
inactive: Potency [2] | Potency [3] | Potency [4] | Potency [5] | Potency [6]

O=C(CCOCCOCCOCCOCCC(=O)Nc1c(I)cc(I)c(C(=O)O)c1I)Nc1c(I)cc(I)c(C(=O)O)c1I
inactive: Potency [1] | Potency [2] | Potency [3] | Potency [4] | Potency [5] | Potency [6]

OCc1ccccn1
inactive: Potency [1] | Potency [2] | Potency [3] | Potency [4] | Potency [5] | Potency [6]

NCCN1CCNC1=O
inactive: Potency [1] | Potency [2] | Potency [3] | Potency [4] | Potency [5] | Potency [6]
